# Assay results published in PMC7862700, “An all-to-all approach to the identification of sequence-specific readers for epigenetic DNA modifications on cytosine”.
# Legend:
# Assay in all cases: DAPPL (digital affinity profiling via proximity ligation, sequencing); 10 mM Tris-HCl pH 7.5, 50 mM NaCl, 1 mM DTT, 4% glycerol, room temperature, 30 min; GST-TFs on glutathione beads, 16-mer random dsDNA library, 0.1% formaldehyde crosslink after washing; high values mean tight binding
# Details in all cases: protein: recombinant; tags: N-terminal GST; dsDNA, one strand shown
# [1] = molecular target: T1, FLI1 (Homo sapiens, UniProt Q01543 1-452)
# T1 sequence: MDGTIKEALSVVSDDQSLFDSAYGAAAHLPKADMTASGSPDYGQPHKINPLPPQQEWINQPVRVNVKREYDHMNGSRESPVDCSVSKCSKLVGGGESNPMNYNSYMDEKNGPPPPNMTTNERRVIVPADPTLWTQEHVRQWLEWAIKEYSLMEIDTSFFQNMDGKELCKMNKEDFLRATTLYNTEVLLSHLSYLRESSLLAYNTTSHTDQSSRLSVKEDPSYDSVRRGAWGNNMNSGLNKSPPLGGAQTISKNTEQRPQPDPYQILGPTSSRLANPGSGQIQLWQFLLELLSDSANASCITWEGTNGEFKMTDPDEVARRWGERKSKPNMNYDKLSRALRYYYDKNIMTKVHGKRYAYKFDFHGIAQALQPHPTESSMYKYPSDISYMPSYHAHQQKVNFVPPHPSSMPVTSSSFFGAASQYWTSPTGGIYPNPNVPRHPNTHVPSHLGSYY
# Procedure, shortened: (§1)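 After expression in yeast as GST fusions, human transcription factors were bound to glutathione beads, DNA-barcoded and mixed with a tag-only sample. The pools were incubated with 200 nmole of a 16-mer random double-stranded DNA library in Tris/NaCl/DTT/glycerol buffer (30 min, room temperature), washed and crosslinked with 0.1% formaldehyde. Proximity ligation with BsaI/T4 ligase ran for 1 h at 37 °C, before PCR amplification and sequencing on an Illumina NextSeq500. Binding signal is a hexamer's read frequency for a factor divided by its frequency for the tag-only sample.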
# [2] = molecular target: T2, ELK1 (Homo sapiens, UniProt P19419 1-428)
# T2 sequence: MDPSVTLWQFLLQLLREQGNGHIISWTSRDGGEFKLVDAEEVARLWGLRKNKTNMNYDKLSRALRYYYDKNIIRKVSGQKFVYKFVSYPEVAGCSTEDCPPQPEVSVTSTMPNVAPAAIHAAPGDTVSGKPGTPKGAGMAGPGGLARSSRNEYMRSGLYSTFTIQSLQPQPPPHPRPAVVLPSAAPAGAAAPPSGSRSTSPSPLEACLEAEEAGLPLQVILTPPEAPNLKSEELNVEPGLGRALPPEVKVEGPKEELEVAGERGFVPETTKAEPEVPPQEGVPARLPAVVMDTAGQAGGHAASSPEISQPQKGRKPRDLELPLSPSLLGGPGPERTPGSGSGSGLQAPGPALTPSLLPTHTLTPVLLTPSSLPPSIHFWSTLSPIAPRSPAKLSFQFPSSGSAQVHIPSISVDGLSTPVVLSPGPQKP
# Procedure, shortened: as §1
# [3] = molecular target: T3, GABPA (Homo sapiens, UniProt Q06546 1-454)
# T3 sequence: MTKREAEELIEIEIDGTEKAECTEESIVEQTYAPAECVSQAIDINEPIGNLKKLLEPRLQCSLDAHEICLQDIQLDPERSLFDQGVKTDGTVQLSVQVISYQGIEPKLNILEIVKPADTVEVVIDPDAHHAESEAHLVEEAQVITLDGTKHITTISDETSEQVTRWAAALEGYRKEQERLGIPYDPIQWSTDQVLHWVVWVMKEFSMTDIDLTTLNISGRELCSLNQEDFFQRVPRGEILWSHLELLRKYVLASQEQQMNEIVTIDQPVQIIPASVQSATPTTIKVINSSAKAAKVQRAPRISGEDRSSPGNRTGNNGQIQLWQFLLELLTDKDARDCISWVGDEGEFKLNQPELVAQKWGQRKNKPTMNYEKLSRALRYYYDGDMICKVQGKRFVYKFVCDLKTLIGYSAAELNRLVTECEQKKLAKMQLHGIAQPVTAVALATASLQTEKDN
# Procedure, shortened: as §1
# [4] = molecular target: T4, ERG (Homo sapiens, UniProt P11308 1-479)
# T4 sequence: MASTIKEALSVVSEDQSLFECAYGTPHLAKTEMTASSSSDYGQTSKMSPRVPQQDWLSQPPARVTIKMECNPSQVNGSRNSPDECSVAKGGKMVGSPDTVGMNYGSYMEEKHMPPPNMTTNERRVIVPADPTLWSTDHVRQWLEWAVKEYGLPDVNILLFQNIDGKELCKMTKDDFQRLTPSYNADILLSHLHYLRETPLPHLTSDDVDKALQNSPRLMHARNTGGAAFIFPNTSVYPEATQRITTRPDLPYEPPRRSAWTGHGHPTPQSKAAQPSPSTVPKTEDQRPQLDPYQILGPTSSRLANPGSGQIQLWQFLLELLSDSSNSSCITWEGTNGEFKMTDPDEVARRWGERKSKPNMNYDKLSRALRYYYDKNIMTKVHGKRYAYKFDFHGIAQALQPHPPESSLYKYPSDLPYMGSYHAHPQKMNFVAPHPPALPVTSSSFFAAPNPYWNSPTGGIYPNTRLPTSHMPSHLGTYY
# Procedure, shortened: as §1
# [5] = molecular target: ELF1 (Homo sapiens, UniProt P32519 1-619)
# ELF1, sequence (P32519 whole entry): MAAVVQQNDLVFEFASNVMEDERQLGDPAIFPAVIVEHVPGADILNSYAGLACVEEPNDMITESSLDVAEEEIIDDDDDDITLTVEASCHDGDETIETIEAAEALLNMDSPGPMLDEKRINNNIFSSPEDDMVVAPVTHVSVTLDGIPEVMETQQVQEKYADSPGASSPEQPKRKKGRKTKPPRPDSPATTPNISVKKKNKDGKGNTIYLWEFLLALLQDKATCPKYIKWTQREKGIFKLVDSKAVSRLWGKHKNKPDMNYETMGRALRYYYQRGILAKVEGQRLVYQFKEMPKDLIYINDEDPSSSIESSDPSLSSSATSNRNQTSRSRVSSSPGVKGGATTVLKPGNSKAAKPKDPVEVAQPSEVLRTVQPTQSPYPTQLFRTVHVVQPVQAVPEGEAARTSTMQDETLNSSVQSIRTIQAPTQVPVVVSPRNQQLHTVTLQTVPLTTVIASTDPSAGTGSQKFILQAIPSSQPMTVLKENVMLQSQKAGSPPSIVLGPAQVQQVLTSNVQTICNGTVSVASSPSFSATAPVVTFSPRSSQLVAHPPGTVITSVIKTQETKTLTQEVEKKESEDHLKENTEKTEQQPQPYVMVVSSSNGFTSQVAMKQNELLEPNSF
# Procedure, shortened: as §1
# [6] = molecular target: T5, EHF (Homo sapiens, UniProt Q9NZC4 1-300)
# T5 sequence: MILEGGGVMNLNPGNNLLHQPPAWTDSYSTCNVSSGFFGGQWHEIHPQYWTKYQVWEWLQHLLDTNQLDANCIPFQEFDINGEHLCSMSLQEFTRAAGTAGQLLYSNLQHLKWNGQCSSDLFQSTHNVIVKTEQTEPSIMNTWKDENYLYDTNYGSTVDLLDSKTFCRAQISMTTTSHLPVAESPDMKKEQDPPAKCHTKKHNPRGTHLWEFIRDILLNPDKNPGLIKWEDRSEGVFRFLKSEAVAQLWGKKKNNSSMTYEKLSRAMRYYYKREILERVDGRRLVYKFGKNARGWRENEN
# Procedure, shortened: as §1
# [7] = molecular target: SPI1 (Homo sapiens, UniProt P17947 1-270)
# Procedure, shortened: as §1
# [8] = molecular target: SPIB (Homo sapiens, UniProt Q01892 1-262)
# SPIB, sequence (Q01892 whole entry): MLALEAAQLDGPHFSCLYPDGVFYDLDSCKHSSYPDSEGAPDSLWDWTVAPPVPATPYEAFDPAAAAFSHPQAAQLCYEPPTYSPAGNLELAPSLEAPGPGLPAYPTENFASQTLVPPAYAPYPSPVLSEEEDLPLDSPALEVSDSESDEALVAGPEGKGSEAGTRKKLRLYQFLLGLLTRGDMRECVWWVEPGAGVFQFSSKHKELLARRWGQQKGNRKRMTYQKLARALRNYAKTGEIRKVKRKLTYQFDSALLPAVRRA
# Procedure, shortened: as §1
# [9] = molecular target: T6, ELK3 (Homo sapiens, UniProt P41970 1-407)
# T6 sequence: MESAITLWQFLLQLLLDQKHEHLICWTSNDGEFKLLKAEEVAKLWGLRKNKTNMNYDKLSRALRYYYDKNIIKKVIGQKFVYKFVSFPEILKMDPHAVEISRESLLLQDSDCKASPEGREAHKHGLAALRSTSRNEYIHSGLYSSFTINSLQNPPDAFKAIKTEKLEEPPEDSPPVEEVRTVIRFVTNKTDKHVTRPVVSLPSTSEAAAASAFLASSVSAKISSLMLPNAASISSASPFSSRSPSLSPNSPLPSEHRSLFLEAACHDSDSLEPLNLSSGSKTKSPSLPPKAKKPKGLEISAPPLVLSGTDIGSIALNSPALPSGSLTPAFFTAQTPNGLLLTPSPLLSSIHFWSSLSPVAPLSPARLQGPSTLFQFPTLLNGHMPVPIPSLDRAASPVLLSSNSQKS
# Procedure, shortened: as §1
Sequence,binding signal [1],binding signal [2],binding signal [3],binding signal [4],binding signal [5],binding signal [6],binding signal [7],binding signal [8],binding signal [9]
AACCTC,"1.22 fold enrichment (6-mer frequency, TF over GST control)","1.27 fold enrichment (6-mer frequency, TF over GST control)","1.28 fold enrichment (6-mer frequency, TF over GST control)","1.23 fold enrichment (6-mer frequency, TF over GST control)","1.29 fold enrichment (6-mer frequency, TF over GST control)","1.2 fold enrichment (6-mer frequency, TF over GST control)","1.2 fold enrichment (6-mer frequency, TF over GST control)","1.19 fold enrichment (6-mer frequency, TF over GST control)","1.23 fold enrichment (6-mer frequency, TF over GST control)"
CGATTA,"1.15 fold enrichment (6-mer frequency, TF over GST control)","1.07 fold enrichment (6-mer frequency, TF over GST control)","1.17 fold enrichment (6-mer frequency, TF over GST control)","1.16 fold enrichment (6-mer frequency, TF over GST control)","1.15 fold enrichment (6-mer frequency, TF over GST control)","1.11 fold enrichment (6-mer frequency, TF over GST control)","1.09 fold enrichment (6-mer frequency, TF over GST control)","1.13 fold enrichment (6-mer frequency, TF over GST control)","1.19 fold enrichment (6-mer frequency, TF over GST control)"
ACTATC,"1.15 fold enrichment (6-mer frequency, TF over GST control)","1.13 fold enrichment (6-mer frequency, TF over GST control)","1.17 fold enrichment (6-mer frequency, TF over GST control)","1.11 fold enrichment (6-mer frequency, TF over GST control)","1.12 fold enrichment (6-mer frequency, TF over GST control)","1.14 fold enrichment (6-mer frequency, TF over GST control)","1.21 fold enrichment (6-mer frequency, TF over GST control)","1.16 fold enrichment (6-mer frequency, TF over GST control)","1.07 fold enrichment (6-mer frequency, TF over GST control)"
GCCTAC,"1.18 fold enrichment (6-mer frequency, TF over GST control)","1.17 fold enrichment (6-mer frequency, TF over GST control)","1.28 fold enrichment (6-mer frequency, TF over GST control)","1.25 fold enrichment (6-mer frequency, TF over GST control)","1.21 fold enrichment (6-mer frequency, TF over GST control)","1.25 fold enrichment (6-mer frequency, TF over GST control)","1.18 fold enrichment (6-mer frequency, TF over GST control)","1.21 fold enrichment (6-mer frequency, TF over GST control)","1.1 fold enrichment (6-mer frequency, TF over GST control)"
TCACGC,"1.35 fold enrichment (6-mer frequency, TF over GST control)","1.18 fold enrichment (6-mer frequency, TF over GST control)","1.22 fold enrichment (6-mer frequency, TF over GST control)","1.18 fold enrichment (6-mer frequency, TF over GST control)","1.2 fold enrichment (6-mer frequency, TF over GST control)","1.24 fold enrichment (6-mer frequency, TF over GST control)","1.17 fold enrichment (6-mer frequency, TF over GST control)","1.17 fold enrichment (6-mer frequency, TF over GST control)","1.28 fold enrichment (6-mer frequency, TF over GST control)"
ACGTCC,"1.59 fold enrichment (6-mer frequency, TF over GST control)","1.58 fold enrichment (6-mer frequency, TF over GST control)","1.61 fold enrichment (6-mer frequency, TF over GST control)","1.67 fold enrichment (6-mer frequency, TF over GST control)","1.55 fold enrichment (6-mer frequency, TF over GST control)","1.63 fold enrichment (6-mer frequency, TF over GST control)","1.49 fold enrichment (6-mer frequency, TF over GST control)","1.72 fold enrichment (6-mer frequency, TF over GST control)","1.85 fold enrichment (6-mer frequency, TF over GST control)"
GTCTCG,"1.36 fold enrichment (6-mer frequency, TF over GST control)","1.37 fold enrichment (6-mer frequency, TF over GST control)","1.3 fold enrichment (6-mer frequency, TF over GST control)","1.26 fold enrichment (6-mer frequency, TF over GST control)","1.32 fold enrichment (6-mer frequency, TF over GST control)","1.28 fold enrichment (6-mer frequency, TF over GST control)","1.33 fold enrichment (6-mer frequency, TF over GST control)","1.43 fold enrichment (6-mer frequency, TF over GST control)","1.37 fold enrichment (6-mer frequency, TF over GST control)"
ATAATC,"1.17 fold enrichment (6-mer frequency, TF over GST control)","1.16 fold enrichment (6-mer frequency, TF over GST control)","1.14 fold enrichment (6-mer frequency, TF over GST control)","1.13 fold enrichment (6-mer frequency, TF over GST control)","1.07 fold enrichment (6-mer frequency, TF over GST control)","1.14 fold enrichment (6-mer frequency, TF over GST control)","1.1 fold enrichment (6-mer frequency, TF over GST control)","1.08 fold enrichment (6-mer frequency, TF over GST control)","1.17 fold enrichment (6-mer frequency, TF over GST control)"
